DT40 TDP1 no CPT: qHTS for Inhibitors of human tyrosyl-DNA phosphodiesterase 1 (TDP1): qHTS in cells in absence of CPT; DT40 Tdp1-/- hTDP1 cells, no CPT, ATP luminescence, 48 h; 420,000 compounds, 15% hits; Potency, µM (doses to about 46.2 µM), for the others: at the highest dose activity change, negative = growth inhibition, usual class: inhibitors; further: on the % scale 0 is the no-effect control and ±100 the full control effect; nearly all actives have a fitted effect of over 55% in size
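Luminescent ATP content (CellTiter-Glo) served as the growth readout. Knockout chicken DT40 cells expressing human TDP1 were exposed to compounds without camptothecin for a minimum 48 hr at 37 °C.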
HT1080NT lethal: qHTS for induction of synthetic lethality in tumor cells producing 2HG: qHTS for the HT-1080-NT fibrosarcoma cell line; Potency, µM (series often up to 46.1 µM), for inactives: at the highest dose activity, negative = less viability, hits mostly cytotoxic; HT-1080-NT fibrosarcoma viability, CellTiter-Glo ATP luminescence, 48 h; 360,000 compounds, 1.6% hits;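 further: NT is the 2HG producing partner of a matched IDH1 knockdown line; 0% = DMSO-treated cells and -100% = media-only wells without cells; nearly all actives have a fitted effect of over 55% in size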
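HT-1080-NT fibrosarcoma cells (2HG-overproducing), 750 cells/well in RPMI with 5% FBS, dosed after 2 h and incubated 48 h at 37C. CellTiter-Glo luminescence normalized to DMSO and no-cell wells; concentration-response curves fitted and classed.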
HepG2 viability: qHTS for Inhibitors of TGF-b: Cytotox Counterscreen; HepG2 CAGA-GFP viability, ATP luminescence, 18 h; Potency, µM (titrated, usually from 46.1 µM), without a hit: at the top dose activity change, negative = cytotoxicity, actives largely listed as cytotoxic; 410,000 compounds, 0.76% hits; AID 588856, 2011
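CellTiter-Glo luminescence gave cytotoxicity after 18 hours at 37 degrees C. The cells were HepG2 CAGA-GFP in 1% FBS DMEM, stimulated with 500 pg/mL TGF-beta after compound addition. %Activity was normalised to no-cell wells (complete cell-killing) and DMSO (no toxicity), and curves were fitted and classified.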
HT1080 IDH1KD tx: qHTS for induction of synthetic lethality in tumor cells producing 2HG: qHTS for the HT-1080-IDH1KD cell line | Potency, µM (top dose mostly 46.1 µM), without a hit: at the top dose activity, negative = toxicity, actives largely listed as cytotoxic | 360,000 compounds, 2% hits | HT-1080 IDH1 knockdown viability, ATP luminescence, 48 h;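 further: 0% = DMSO wells and -100% = cell-free medium wells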
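In this qHTS, HT-1080 cells depleted of IDH1 are exposed for 48 h at 37 °C to compound titrations. Toxicity is scored from CellTiter-Glo luminescence, with DMSO as full viability and medium alone as none.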
TGFb inhibitor: qHTS for Inhibitors of TGF-b; 410,000 compounds, 1.2% hits; HepG2 CAGA-GFP TGF-b/SMAD3 reporter, GFP fluorescence, 18 h; TGF-beta stimulated, 500 pg/mL final; Potency, µM (highest dose often 46.1 µM), inactives show at the top dose activity, negative = inhibition, most hits filed as inhibitors; AID 588855, 2011; further: on the % scale 0 is the no-effect control and ±100 the full control effect; nearly all actives have a fitted effect of over 65% in size
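HEPG2 CAGA-GFP cells (1000/well, DMEM with 1% FBS) were pre-incubated 2 h at 37 degrees C, given compound by pin tool, then stimulated with TGF-beta at 500 pg/mL final for 18 h before per-cell GFP fluorescence imaging.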
TDP1 cell CPT: qHTS for Inhibitors of human tyrosyl-DNA phosphodiesterase 1 (TDP1): qHTS in cells in presence of CPT; AID 686979, 2013; chicken DT40 Tdp1-/-;hTDP1 cells + 20 nM CPT, ATP luminescence, 48 h; Potency, µM (top dose mostly 46.2 µM), for the others: top-dose activity change, negative = growth inhibition, usual class: inhibitors; 420,000 compounds, 12% hits; further: on the % scale 0 is the no-effect control and ±100 the full control effect; nearly all actives have a fitted effect of over 55% in size
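Cell growth measured by CellTiter-Glo luminescence after a minimum 48 h, 37 C compound exposure with 20 nM CPT in Tdp1-knockout DT40 cells stably expressing hTDP1, seeded 400/well; qHTS titration format.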
An asterisk follows results filed as active; ? = inconclusive; / = no result given; [ ] = dose if it differs, or a comment. In the library only some 17% were active in any assay of this set; here they are far more common. The call rests on the fitted dose curve; in most records, active means well fitted curve in the direction sought with a large enough effect; inconclusive means small, poorly fitted or top-dose-only effect, or another doubt; inactive means no such curve, though single readings can be large; an effect the other way counts as inactive or inconclusive. Potency means the concentration at half of the fitted maximal effect.

SMILES	DT40 TDP1 no CPT	HT1080NT lethal	HepG2 viability	HT1080 IDH1KD tx	TGFb inhibitor	TDP1 cell CPT
COc1cccc(CSc2nc3n(n2)C(c2ccccc2C)C(C(=O)Nc2ccccc2OC)=C(C)N3)c1 (configuration not stated)	?	/	-0.5%	/	-2.5%	?
Cc1ccccc1Nc1c(-c2ccccn2)nc2ccccn12	8.2µM*	?	-66.5%	?	?	9.2µM*
O=[N+]([O-])c1ccc(Cl)c(/C=N/n2c(COc3ccccc3)n[nH]c2=S)c1	20.6µM*	?	-6.2%	-10.6%	-18.5%	18.4µM*
Cc1c(C(=O)OC2CCCCCC2)[nH]c2c1C(=O)CC(c1ccc(N(C)C)cc1)C2 (configuration not stated)	?	/	8.8%	/	-0.9%	-4.4%
COC(=O)C1=C(C)N(Cc2ccccc2)C(=NCc2cccc(C(F)(F)F)c2)N[C@H]1c1cccc(C(F)(F)F)c1	3.66µM*	?	17.8µM*	?	10µM*	3.26µM*
O=C(NCc1ccco1)C1(S(=O)(=O)c2ccccc2)CC=CC1	-15.2%	12.0%	0.1%	6.4%	-6.1%	?
COc1ccc(-c2nc(S(=O)(=O)c3ccccc3)c(NCCCN3CCOCC3)o2)cc1	?	3.5%	-16.0%	0.0%	28.1%	?
CCCCCCSc1ccc([C@H]2N[C@@](CC(C)C)(C(=O)OC)[C@H]3C(=O)N(CC)C(=O)[C@@H]23)cc1	20.6µM*	-12.8%	-0.7%	1.4%	8.4%	20.6µM*
NC(=O)[C@@H]1CCCN1C(=O)CC1(c2cccc(F)c2)CC(=O)N(C2CCCC2)C1=O (some centres not stated)	-5.9%	/	/	/	/	0.8%[9.04 µM]
Cc1ccc(C(=O)c2cn(CC(=O)NCc3ccccc3Cl)c3nc(C)ccc3c2=O)cc1	?	/	-0.1%	/	-1.4%	?
CCOC(=O)c1c(NC(=O)CSc2nc3ccccc3[nH]2)sc2c1CC(C)(C)NC2(C)C	?	-1.7%	-27.6%	4.6%	2.5%	?
COc1ccc(-c2nc(CS(=O)(=O)CC(=O)Nc3ccc(Cl)cc3)c(C)o2)cc1	20.6µM*	?	-52.9%	?	-23.4%	10.3µM*
O=C(CN1CCCCC1)NC(=O)NCc1ccccc1	5.8%	6.0%	-5.8%	2.7%	32.2%	25.7%
CCCn1nc([N+](=O)[O-])c(C(C#N)c2nc3ccccc3s2)c(Cl)c1=O (configuration not stated)	16.4µM*	2.82µM*	11.2µM*	1.12µM*	?	18.4µM*
COc1ccc(-c2sc3cc4c(cc3c2C#CC2(N)CCCCC2)OCO4)cc1	11.6µM*	?	-107.6%	?	?	8.2µM*
CC(/C=C/c1ccco1)=N/NC(=O)OC(C)(C)C	14.6µM*	-1.1%	-1.7%	-3.7%	0.5%	?
Cc1noc(C)c1COC(=O)c1cccc(S(=O)(=O)N2CCCCCC2)c1	14.6µM*	-10.4%	-5.9%	20.6µM*	-0.5%	14.6µM*
CCc1ccc(-n2nc(CO)c(C(=O)NCc3ccccn3)n2)cc1	?	/	-18.3%	/	?	?
CCN1CCn2c3c(c4cc(C)ccc42)CCCC31 (configuration not stated)	23.1µM*	1.9%	-16.4%	-3.3%	1.1%	?
Cc1ccc(C(=O)O)cc1S(=O)(=O)Nc1ccccc1C(=O)NC1CC1	2.7%	3.3%	13.8%	0.5%	23.9%	13.4%
Cc1ccc(Cn2c(C(CO)Nc3nc(-c4ccc(F)cc4)cs3)nc3ccccc32)cc1 (configuration not stated)	16.4µM*	?	16.4%	?	-2.5%	?
